# Calls of active or inactive are those of the source.
# Legend:
# [1] = system: PRMT1 (protein arginine N-methyltransferase 1); experiment: small molecules binding arginine methyltransferase PRMT1 – biochemical, small-molecule microarray, 635 nm fluorescence, primary screen (AID 1088); settings: higher = more signal;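 further: binding of Prmt1 protein to compounds spotted on small-molecule microarray slides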
# [2] = growth effects on S. cerevisiae YJM789 – YJM789 clinical isolate, OD600, 24 h, basal, primary screen (AID 1089); settings: higher = more signal, called active from +8 up or from −8 down;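 further: growth of clinical yeast isolate S. cerevisiae YJM 789 seeded 1000 cells per well; test concentration not given here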
# [3] = S. pombe growth modifiers, basal conditions – strain 972, OD600, 24 h, no modulator, primary screen (AID 1090);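 further: basal condition with compound alone and no growth modifier present; test concentration not given here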; settings: S. pombe 972 growth, higher = more signal, called active from +8 up or from −8 down
# [4] = budding yeast growth modifiers under rapamycin – strain BY4716, OD600, 96 h, primary screen (AID 1091); further: test concentration not given here; settings: S. cerevisiae BY4716 + rapamycin, higher = more signal, called active from +8 up or from −8 down
# [5] = target: Torsin-1A-interacting protein 2 (Homo sapiens) (UniProt Q8NFQ8); experiment: small molecules binding lysate-expressed LULL1 – cell lysate, human LULL1 lysate, 635/667 nm fluorescence, primary screen (AID 1092); settings: small-molecule microarray, hLULL1 lysate binding, 635 nm fluorescence; higher = more signal;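 further: probe is lysate of COS7 cells overexpressing human LULL1; score merges per-feature 667 nm fluorescence with signal-to-noise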
# [6] = optical density change of DRC41 E. coli – strain DRC41, OD650, 24 h, E. coli filamentation project, primary screen (AID 1093);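 further: MC1000 strain lacking acrAB efflux and sulA so SOS filamentation is blocked; test concentration not given here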; settings: E. coli DRC41 growth, higher = more signal, called active from +8 up or from −8 down
# [7] = probe aLefty2 binding to arrayed compounds – biochemical, biotinylated probe, 635/667 nm fluorescence, primary screen (AID 1094); settings: small-molecule microarray, higher = more signal;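 further: score merges spot fluorescence near 667 nm with spot signal-to-noise ratio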
# [8] = system: Noggin (protein binding on small-molecule microarray); experiment: small molecules binding Noggin protein – biochemical, 635/667 nm fluorescence, primary screen (AID 1095); settings: 635 nm fluorescence, higher = more signal;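 further: score merges 667 nm feature fluorescence with signal to noise over triplicate slides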
# [9] = target: Neurogenic locus notch homolog protein 3 (Homo sapiens) (UniProt Q9UM47); experiment: small molecules binding NOTCH3 protein – biochemical, 635/667 nm fluorescence, primary screen (AID 1096); settings: small-molecule microarray, 635 nm fluorescence, higher = more signal
# [10] = probe aEGFR binding to arrayed compounds – biochemical, biotinylated probe, 635/667 nm fluorescence, primary screen (AID 1097); settings: small-molecule microarray, higher = more signal;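 further: probe is a biotinylated anti-EGFR antibody binding compounds printed on slides; score combines fluorescence near 667 nm and signal to noise of each spot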
# [11] = system: Plasmodium falciparum Sir2 (PF13_0152, Sir2A); experiment: Plasmodium falciparum Sir2A binding compounds – biochemical, small-molecule microarray, 635 nm fluorescence, primary screen (AID 1098); settings: fluorescence 635 nm, higher = more signal;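 further: score merges spot fluorescence intensity with its signal-to-noise ratio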
# [12] = probe aDKK1 binding to arrayed compounds – biochemical, biotinylated probe, 635/667 nm fluorescence, primary screen (AID 1099); settings: small-molecule microarray, higher = more signal;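 further: score merges 667nm spot fluorescence with signal to noise across triplicate slides; reference of the scale not given here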
# [13] = probe aCHRDL2 binding to arrayed compounds – biochemical, biotinylated probe, 635/667 nm fluorescence, primary screen (AID 1100); settings: small-molecule microarray, higher = more signal
# [14] = change in splice reporter luminescence, either direction, cell-based, HEK293, spliceosome inhibition project, primary screen (AID 1101); settings: HEK293 splicing luciferase reporter, 24 h, higher = more signal, called active from +8 up or from −8 down;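 further: HEK293 cells carrying a splicing-competent luciferase reporter gene; test concentration not given here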
# [15] = target: Fibroblast growth factor 10 (Homo sapiens) (UniProt O15520); experiment: compounds binding fibroblast growth factor 10 – biochemical, small-molecule microarray, 635 nm fluorescence, primary screen (AID 1102); settings: FGF10 binding, fluorescence 635 nm, higher = more signal
# [16] = system: glycogen synthase kinase-3 (GSK3A per assay name; protocol says GSK3B); experiment: compounds binding glycogen synthase kinase-3 – biochemical, small-molecule microarray, 635 nm fluorescence, GSK3A, primary screen (AID 1103); settings: fluorescence 635 nm, higher = more signal; further: the record names both GSK3A and GSK3B
# [17] = target: Epidermal growth factor receptor (Homo sapiens) (UniProt P00533); experiment: compounds binding epidermal growth factor receptor – biochemical, small-molecule microarray, 635 nm fluorescence, primary screen (AID 1104); settings: EGFR binding, higher = more signal;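 further: score merges 667 nm emission intensity with spot signal to noise over triplicate slides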
# [18] = target: Follistatin-related protein 3 (Homo sapiens) (UniProt O95633); experiment: compounds binding follistatin-related protein 3 – biochemical, small-molecule microarray, 635 nm fluorescence, primary screen (AID 1105); settings: FSTL3 binding, higher = more signal;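 further: score merges emission near 667 nm and signal to noise per printed spot across three slides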
# [19] = target: Dickkopf-related protein 1 (Homo sapiens) (UniProt O94907); experiment: small molecules binding DKK1 protein – biochemical, small-molecule microarray, 635 nm fluorescence scan, primary screen (AID 1106); settings: higher = more signal;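 further: score merges emission near 667 nm with signal to noise over three replicate slides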
# [20] = system: Inhibin beta A chain (activin A); experiment: small molecules binding activin A – biochemical, small-molecule microarray, 635 nm fluorescence scan, primary screen (AID 1107); settings: INHBA, higher = more signal;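 further: mouse activin A protein probed at 4.33 µg/mL on printed slides; score merges bound-protein fluorescence near 667 nm with spot signal-to-noise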
# Sequence of Follistatin-related protein 3 (Homo sapiens) (O95633 whole entry, looked up): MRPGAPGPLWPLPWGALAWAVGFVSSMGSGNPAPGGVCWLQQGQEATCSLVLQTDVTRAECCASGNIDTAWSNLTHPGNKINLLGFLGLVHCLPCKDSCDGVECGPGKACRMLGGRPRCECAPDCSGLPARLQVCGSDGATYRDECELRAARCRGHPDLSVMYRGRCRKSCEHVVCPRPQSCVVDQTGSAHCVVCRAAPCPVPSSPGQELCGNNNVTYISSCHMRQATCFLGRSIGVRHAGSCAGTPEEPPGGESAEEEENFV
# Sequence of Fibroblast growth factor 10 (Homo sapiens) (O15520 whole entry, looked up): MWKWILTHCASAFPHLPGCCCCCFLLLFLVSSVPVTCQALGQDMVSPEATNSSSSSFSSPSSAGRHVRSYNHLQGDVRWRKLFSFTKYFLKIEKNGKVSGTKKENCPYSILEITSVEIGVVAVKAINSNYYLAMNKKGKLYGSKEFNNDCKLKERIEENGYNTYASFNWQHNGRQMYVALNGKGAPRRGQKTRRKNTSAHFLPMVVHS
# Sequence of Epidermal growth factor receptor (Homo sapiens) (P00533 whole entry, looked up): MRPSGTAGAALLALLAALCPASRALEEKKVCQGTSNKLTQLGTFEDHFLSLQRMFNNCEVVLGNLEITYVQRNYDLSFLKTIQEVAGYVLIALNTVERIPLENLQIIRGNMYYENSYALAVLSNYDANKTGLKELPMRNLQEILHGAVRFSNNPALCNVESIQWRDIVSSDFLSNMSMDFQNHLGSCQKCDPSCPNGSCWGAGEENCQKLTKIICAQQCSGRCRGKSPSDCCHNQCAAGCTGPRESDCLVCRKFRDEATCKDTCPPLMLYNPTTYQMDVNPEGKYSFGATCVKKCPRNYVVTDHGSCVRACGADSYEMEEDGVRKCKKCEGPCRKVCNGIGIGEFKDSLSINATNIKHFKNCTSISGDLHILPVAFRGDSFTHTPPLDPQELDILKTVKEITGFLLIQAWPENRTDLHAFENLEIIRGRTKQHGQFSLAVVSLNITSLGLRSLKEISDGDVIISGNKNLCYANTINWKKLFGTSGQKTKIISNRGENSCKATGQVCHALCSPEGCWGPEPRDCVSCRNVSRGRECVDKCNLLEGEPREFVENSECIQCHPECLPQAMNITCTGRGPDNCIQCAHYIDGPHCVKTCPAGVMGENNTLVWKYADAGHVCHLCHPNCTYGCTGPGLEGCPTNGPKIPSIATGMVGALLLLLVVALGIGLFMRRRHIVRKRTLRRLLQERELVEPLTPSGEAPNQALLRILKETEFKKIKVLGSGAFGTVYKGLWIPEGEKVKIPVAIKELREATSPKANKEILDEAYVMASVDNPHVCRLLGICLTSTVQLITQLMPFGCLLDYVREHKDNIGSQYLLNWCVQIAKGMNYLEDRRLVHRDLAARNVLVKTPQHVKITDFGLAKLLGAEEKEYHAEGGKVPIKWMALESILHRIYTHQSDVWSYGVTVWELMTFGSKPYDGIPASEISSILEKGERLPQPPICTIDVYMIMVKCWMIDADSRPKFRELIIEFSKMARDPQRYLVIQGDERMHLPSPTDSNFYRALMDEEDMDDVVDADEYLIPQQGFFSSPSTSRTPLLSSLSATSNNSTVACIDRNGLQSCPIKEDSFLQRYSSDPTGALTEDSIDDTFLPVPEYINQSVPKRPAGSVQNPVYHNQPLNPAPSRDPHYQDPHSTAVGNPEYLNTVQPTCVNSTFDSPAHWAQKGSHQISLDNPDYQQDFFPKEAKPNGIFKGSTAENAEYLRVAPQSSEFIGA
# Sequence of Neurogenic locus notch homolog protein 3 (Homo sapiens) (Q9UM47 whole entry, looked up): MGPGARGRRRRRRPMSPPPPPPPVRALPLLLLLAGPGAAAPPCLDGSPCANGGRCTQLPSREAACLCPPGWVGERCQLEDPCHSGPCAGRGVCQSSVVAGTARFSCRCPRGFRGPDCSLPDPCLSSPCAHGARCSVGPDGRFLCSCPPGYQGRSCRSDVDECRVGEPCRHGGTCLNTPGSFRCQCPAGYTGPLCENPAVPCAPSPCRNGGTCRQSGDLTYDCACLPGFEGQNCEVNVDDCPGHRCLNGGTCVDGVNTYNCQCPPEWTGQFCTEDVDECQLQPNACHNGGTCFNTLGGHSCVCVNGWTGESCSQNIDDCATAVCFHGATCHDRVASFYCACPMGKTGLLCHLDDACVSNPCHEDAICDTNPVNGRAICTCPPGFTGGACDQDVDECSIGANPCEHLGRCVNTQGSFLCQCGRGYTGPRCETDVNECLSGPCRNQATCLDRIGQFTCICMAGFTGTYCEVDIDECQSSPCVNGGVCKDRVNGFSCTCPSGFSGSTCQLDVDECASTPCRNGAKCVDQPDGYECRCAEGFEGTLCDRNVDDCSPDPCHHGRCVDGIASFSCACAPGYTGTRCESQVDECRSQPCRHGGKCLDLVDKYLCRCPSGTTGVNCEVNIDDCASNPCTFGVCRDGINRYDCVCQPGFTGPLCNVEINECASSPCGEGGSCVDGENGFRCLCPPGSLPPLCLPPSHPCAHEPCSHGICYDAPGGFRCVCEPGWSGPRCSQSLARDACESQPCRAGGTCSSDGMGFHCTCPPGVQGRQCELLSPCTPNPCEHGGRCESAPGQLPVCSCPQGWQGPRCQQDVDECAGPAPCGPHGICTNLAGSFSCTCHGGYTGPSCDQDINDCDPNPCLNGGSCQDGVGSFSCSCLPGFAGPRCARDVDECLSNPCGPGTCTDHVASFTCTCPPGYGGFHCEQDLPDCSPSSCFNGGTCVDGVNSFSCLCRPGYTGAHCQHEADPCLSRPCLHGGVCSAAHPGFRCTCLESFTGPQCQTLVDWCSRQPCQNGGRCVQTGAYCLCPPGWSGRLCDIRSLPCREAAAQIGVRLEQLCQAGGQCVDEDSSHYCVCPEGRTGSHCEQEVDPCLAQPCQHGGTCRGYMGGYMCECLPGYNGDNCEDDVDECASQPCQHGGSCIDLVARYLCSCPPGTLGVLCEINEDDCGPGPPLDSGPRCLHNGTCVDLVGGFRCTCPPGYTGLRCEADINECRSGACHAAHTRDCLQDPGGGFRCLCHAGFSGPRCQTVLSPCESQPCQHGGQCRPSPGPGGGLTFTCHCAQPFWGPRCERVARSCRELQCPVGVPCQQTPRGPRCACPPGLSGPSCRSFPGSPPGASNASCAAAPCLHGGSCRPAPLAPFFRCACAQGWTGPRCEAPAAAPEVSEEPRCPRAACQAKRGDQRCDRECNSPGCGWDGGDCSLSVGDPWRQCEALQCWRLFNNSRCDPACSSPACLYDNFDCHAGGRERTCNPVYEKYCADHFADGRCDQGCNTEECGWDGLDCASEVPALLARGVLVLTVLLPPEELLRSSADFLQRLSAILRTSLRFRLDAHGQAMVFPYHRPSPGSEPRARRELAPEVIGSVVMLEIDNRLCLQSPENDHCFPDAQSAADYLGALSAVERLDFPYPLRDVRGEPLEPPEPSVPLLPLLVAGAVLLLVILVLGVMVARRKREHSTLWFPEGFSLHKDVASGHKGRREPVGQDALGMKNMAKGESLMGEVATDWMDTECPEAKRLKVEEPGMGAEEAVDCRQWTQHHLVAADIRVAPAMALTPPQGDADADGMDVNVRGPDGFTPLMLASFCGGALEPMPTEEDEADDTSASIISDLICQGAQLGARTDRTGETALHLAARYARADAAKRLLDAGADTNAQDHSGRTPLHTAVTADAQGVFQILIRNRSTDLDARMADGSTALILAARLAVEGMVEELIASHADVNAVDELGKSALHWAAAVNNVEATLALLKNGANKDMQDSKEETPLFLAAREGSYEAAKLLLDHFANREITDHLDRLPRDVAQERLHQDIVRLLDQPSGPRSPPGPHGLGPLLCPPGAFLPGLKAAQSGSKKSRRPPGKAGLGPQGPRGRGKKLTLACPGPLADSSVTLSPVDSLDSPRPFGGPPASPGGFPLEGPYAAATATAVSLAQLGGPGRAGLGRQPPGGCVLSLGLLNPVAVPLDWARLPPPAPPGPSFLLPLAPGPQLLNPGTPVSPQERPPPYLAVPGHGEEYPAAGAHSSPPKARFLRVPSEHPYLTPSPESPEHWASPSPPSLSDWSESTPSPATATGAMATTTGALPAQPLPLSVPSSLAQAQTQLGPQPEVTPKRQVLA
# Sequence of Dickkopf-related protein 1 (Homo sapiens) (O94907 whole entry, looked up): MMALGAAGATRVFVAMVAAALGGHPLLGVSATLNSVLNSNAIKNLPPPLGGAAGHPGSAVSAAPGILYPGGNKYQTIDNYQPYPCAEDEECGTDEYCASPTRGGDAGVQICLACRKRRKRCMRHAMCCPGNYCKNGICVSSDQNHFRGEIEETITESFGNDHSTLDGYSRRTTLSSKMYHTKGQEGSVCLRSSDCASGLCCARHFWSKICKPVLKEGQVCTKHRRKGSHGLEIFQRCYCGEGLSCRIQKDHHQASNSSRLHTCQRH
# Sequence of Torsin-1A-interacting protein 2 (Homo sapiens) (Q8NFQ8 whole entry, looked up): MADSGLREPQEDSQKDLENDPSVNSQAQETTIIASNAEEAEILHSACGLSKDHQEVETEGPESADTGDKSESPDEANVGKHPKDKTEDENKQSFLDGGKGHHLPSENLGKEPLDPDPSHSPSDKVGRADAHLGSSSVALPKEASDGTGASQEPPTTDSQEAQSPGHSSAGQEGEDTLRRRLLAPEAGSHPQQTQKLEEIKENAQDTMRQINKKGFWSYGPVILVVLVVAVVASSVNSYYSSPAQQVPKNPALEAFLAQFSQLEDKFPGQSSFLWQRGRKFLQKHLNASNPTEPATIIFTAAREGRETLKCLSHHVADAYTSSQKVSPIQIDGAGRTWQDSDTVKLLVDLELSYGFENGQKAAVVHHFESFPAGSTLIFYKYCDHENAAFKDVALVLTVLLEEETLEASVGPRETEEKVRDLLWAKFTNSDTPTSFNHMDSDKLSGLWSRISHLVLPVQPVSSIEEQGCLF
Compound,composite z-score [1],z-score [2],z-score [3],z-score [4],composite z-score [5],z-score [6],composite z-score [7],composite z-score [8],composite z-score [9],composite z-score [10],composite z-score [11],composite z-score [12],composite z-score [13],z-score [14],composite z-score [15],composite z-score [16],composite z-score [17],composite z-score [18],composite z-score [19],composite z-score [20]
CCCCCN1CC=CC23O[C@@H]4C=CCOC(=O)[C@@H]4[C@H]2C(=O)N(C(C)CO)[C@@H]3C1=O (stereo not given in full),-0.508,-0.076 (inactive),-0.226 (inactive),0.0795 (inactive),-0.952,0.266 (inactive),-0.174,-1,-0.553,-0.296,1.4,-0.162,0.381,1.03 (inactive),-0.571,-0.831,-1.44,-1.25,-0.693,-0.469
O=C1O[C@H](c2ccccc2)[C@H](c2ccccc2)N2[C@H]1[C@@H](C(=O)NC[C@H](O)c1ccccc1)[C@]1(C(=O)Nc3ccccc31)[C@H]2c1ccc(O)cc1,1.39,0.754 (inactive),0.817 (inactive),1.7 (inactive),2.56,-0.408 (inactive),-0.134,0.798,0.608,-0.108,0.758,-0.0713,0.489,-0.4 (inactive),1.3,0.476,0.555,0.749,0.964,-1.04
COc1ccc(C(O)C2C=CC3C(=O)N(C)C(=O)C3N2NC(=O)OC(C)(C)C)c2ccccc12 (stereo not given),1.57,-0.842 (inactive),1.64 (inactive),0.577 (inactive),3.12,-0.618 (inactive),0.284,-0.149,1.08,0.0185,1.47,0.578,1.01,1.41 (inactive),1.16,1.27,0.138,1.32,-0.557,0.441
CC(c1ccccc1)C(O)C1C=CC2C(=O)N(c3ccccc3)C(=O)C2N1Nc1ccccc1 (stereo not given),1.54,0.205 (inactive),1.23 (inactive),0.442 (inactive),3.62,-0.702 (inactive),0.0008,0.833,1.05,0.0038,1.18,0.807,0.818,-0.716 (inactive),1.4,0.297,0.177,1.46,-0.0656,0.215
OB1C=CCC(CCc2ccccc2)O1 (stereo not given),-1.12,-1.95 (inactive),-2.06 (inactive),-0.762 (inactive),-1.05,1.96 (inactive),-0.192,-0.0988,-1.12,-0.211,1.57,-0.246,0.0796,-0.817 (inactive),-0.184,-0.428,0.0835,-0.544,-0.191,1.67

# Source: PubChem BioAssay
